This is an account of results in PubChem BioAssay (EPA / NIEHS).

Read-out in assay [1]: solute carrier (SLC22A1), SLC22A1 (gene 6580)
Put plainly: LTEA_HepaRG_SLC22A1: Life Technologies and Expression Analysis (LTEA) Assay for solute carrier (SLC22A1) using HepaRG (AID 2283524). The following applies: mRNA level, 48 h; actives raise or lower the signal. Put shortly:
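Transcript level of SLC22A1 quantified by qRT-PCR (normalized to three housekeeping genes) after 48 h chemical exposure of HepaRG cells, eight concentrations up to 100 µM, half-log steps, 0.5% DMSO vehicle. Gain or loss relative to DMSO fitted bidirectionally.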

Read-out in assay [2]: Pyruvate Dehydrogenase Kinase 4 (PDK4), PDK4 (gene 5166)
Put plainly: LTEA_HepaRG_PDK4: Life Technologies and Expression Analysis (LTEA) Assay for Pyruvate Dehydrogenase Kinase 4 (PDK4) using HepaRG (AID 2283525). The following applies: mRNA level, 48 h; actives raise or lower the signal. An outline of the steps:
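Readout is qRT-PCR of PDK4 transcript, normalized to three housekeeping genes, with bidirectional fitting against 0.5% DMSO vehicle. Differentiated HepaRG cells were treated 48 h in serum-free induction medium, duplicate wells, eight-point half-log series topping at 100 uM.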

Read-out in assay [3]: NAD(P)H dehydrogenase [quinone] 1 (NQO1), NQO1 (gene 1728)
Put plainly: LTEA_HepaRG_NQO1: Life Technologies and Expression Analysis (LTEA) Assay for NAD(P)H dehydrogenase [quinone] 1 (NQO1) using HepaRG (AID 2283526). The following applies: mRNA level, 48 h; actives raise or lower the signal. An outline of the steps: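 In this assay, gene expression is read by qRT-PCR after 48 h exposure of HepaRG cells to eight concentrations (max 100 uM, half-log) in 0.5% DMSO. Each chemical runs in duplicate, and activity is scored relative to vehicle.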

Read-out in assay [4]: Nuclear factor erythroid 2-related factor 2 (Homo sapiens) (UniProt Q16236)
Put plainly: LTEA_HepaRG_NFE2L2: Life Technologies and Expression Analysis (LTEA) Assay for Nuclear factor erythroid 2-related factor 2 (NFE2L2) Transcription Factor using HepaRG (AID 2283527). The following applies: mRNA level, 48 h; actives raise or lower the signal. Put shortly: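 NFE2L2 transcript level was read by qRT-PCR (housekeeping ACTB/GAPDH/POLR2A normalisation) after 48 h chemical treatment of HepaRG in serum-free induction medium. Duplicate 8-point half-log curves, top 100 uM, 0.5% DMSO vehicle; up- or down-regulation fitted against vehicle.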

Read-out in assay [5]: Signal transducer and activator of transcription 3 (Homo sapiens) (UniProt P40763)
Put plainly: LTEA_HepaRG_STAT3: Life Technologies and Expression Analysis (LTEA) Assay for Signal transducer and activator of transcription (STAT3) using HepaRG (AID 2283529). The note with it: mRNA level, 48 h; actives raise or lower the signal. An outline of the steps: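 STAT3 transcript quantified by qRT-PCR against three housekeeping genes (ACTB, GAPDH, POLR2A), fitted both directions relative to DMSO. HepaRG cultures exposed 48 h to eight half-log concentrations, top 100 uM, 0.5% DMSO, serum-free induction medium.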

Read-out in assay [6]: solute carrier (SLCO1B1), SLCO1B1 (gene 10599)
Put plainly: LTEA_HepaRG_SLCO1B1: Life Technologies and Expression Analysis (LTEA) Assay for solute carrier (SLCO1B1) using HepaRG (AID 2283530). The following applies: mRNA level, 48 h; actives raise or lower the signal. An outline of the steps: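 Differentiated human HepaRG cells, plated 48 h, switched to serum-free induction medium and exposed in duplicate for 48 h to 8 half-log concentrations (top 100 uM) in 0.5% DMSO. SLCO1B1 mRNA by TaqMan qRT-PCR, normalized to ACTB/GAPDH/POLR2A.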

Read-out in assay [7]: sulfotransferase 2A1 (SULT2A1), SULT2A1 (gene 6822)
Put plainly: LTEA_HepaRG_SULT2A1: Life Technologies and Expression Analysis (LTEA) Assay for sulfotransferase 2A1 (SULT2A1) using HepaRG (AID 2283531). The following applies: mRNA level, 48 h; actives raise or lower the signal. Put shortly: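 Differentiated human HepaRG cells in serum-free induction medium were exposed for 48 h to eight half-log concentrations (top 100 uM, 0.5% DMSO). SULT2A1 mRNA was measured by qRT-PCR, normalized to ACTB, GAPDH and POLR2A, and fitted bidirectionally against DMSO.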

Read-out in assay [8]: Transforming Growth Factor (TGFA), TGFA (gene 7039)
The experiment in a line: LTEA_HepaRG_TGFA: Life Technologies and Expression Analysis (LTEA) Assay for Transforming Growth Factor (TGFA) using HepaRG (AID 2283532). The note with it: mRNA level, 48 h; actives raise or lower the signal. Put shortly:
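TGFA transcript quantified by qRT-PCR (Fluidigm arrays) against three housekeeping genes, after 48 hours chemical treatment of HepaRG cells. Top concentration 100 uM with half-log dilutions, 8 points, duplicates, 0.5% DMSO.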

Read-out in assay [9]: TIMP1, TIMP1 (gene 7076)
The experiment in a line: LTEA_HepaRG_TIMP1: Life Technologies and Expression Analysis (LTEA) Assay for TIMP1 using HepaRG (AID 2283534). The following applies: mRNA level, 48 h; actives raise or lower the signal. An outline of the steps: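 Differentiated human HepaRG cells in serum-free induction medium were exposed 48 h to chemicals (8 half-log concentrations, top 100 uM, 0.5% DMSO). TIMP1 mRNA was quantified by TaqMan qRT-PCR, normalized to ACTB/GAPDH/POLR2A; bidirectional fit versus DMSO.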

Read-out in assay [10]: Tumor necrosis factor receptor 1 (TNFRSF1A), TNFRSF1A (gene 7132)
Put plainly: LTEA_HepaRG_TNFRSF1A: Life Technologies and Expression Analysis (LTEA) Assay for Tumor necrosis factor receptor 1 (TNFRSF1A) using HepaRG (AID 2283535). The following applies: mRNA level, 48 h; actives raise or lower the signal. Put shortly:
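Differentiated human HepaRG cells were exposed in duplicate for 48 h in serum-free induction medium to eight concentrations (top 100 uM, half-log steps, 0.5% DMSO). TNFRSF1A mRNA was quantified by qRT-PCR, normalized to ACTB, GAPDH and POLR2A, then fitted bidirectionally against DMSO.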

Read-out in assay [11]: Thyroid Hormone Responsive (THRSP), THRSP (gene 7069)
Put plainly: LTEA_HepaRG_THRSP: Life Technologies and Expression Analysis (LTEA) Assay for Thyroid Hormone Responsive (THRSP) using HepaRG (AID 2283536). The note with it: mRNA level, 48 h; actives raise or lower the signal. Put shortly: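 THRSP transcript quantified by Fluidigm qRT-PCR against three housekeeping genes after 48 h chemical exposure of HepaRG cells in serum-free induction medium; eight-point half-log series, top 100 uM, 0.5% DMSO vehicle, duplicate wells.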

Read-out in assay [12]: Cellular tumor antigen p53 (Homo sapiens) (UniProt P04637)
The experiment in a line: LTEA_HepaRG_TP53: Life Technologies and Expression Analysis (LTEA) Assay for Tumor Protein P53 (TP53) using HepaRG (AID 2283537). The note with it: mRNA level, 48 h; actives raise or lower the signal. An outline of the steps: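 Differentiated HepaRG cells in serum-free induction medium exposed 48 h in duplicate to 8 half-log concentrations, top 100 uM, 0.5% DMSO. TP53 mRNA by TaqMan qRT-PCR (Fluidigm), normalized to ACTB, GAPDH, POLR2A; fitted bidirectionally versus DMSO.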

Read-out in assay [13]: UDP glucuronosyltransferase (UGT1A1), UGT1A1 (gene 54658)
Put plainly: LTEA_HepaRG_UGT1A1: Life Technologies and Expression Analysis (LTEA) Assay for UDP glucuronosyltransferase (UGT1A1) using HepaRG (AID 2283538). The following applies: mRNA level, 48 h; actives raise or lower the signal. Put shortly:
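mRNA induction or loss of UGT1A1, by TaqMan qRT-PCR, in duplicate HepaRG wells after 48 h exposure to half-log dilutions topping at 100 uM; DMSO (0.5%) served as baseline.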

Read-out in assay [14]: UDP glucuronosyltransferase (UGT1A6), UGT1A6 (gene 54578)
Put plainly: LTEA_HepaRG_UGT1A6: Life Technologies and Expression Analysis (LTEA) Assay for UDP glucuronosyltransferase (UGT1A6) using HepaRG (AID 2283539). The following applies: mRNA level, 48 h; actives raise or lower the signal. Put shortly: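 Human HepaRG cells were dosed for 48 h in serum-free induction medium with 0.5% DMSO vehicle, eight-point half-log series from 100 uM, in duplicate. UGT1A6 mRNA was measured by qRT-PCR, normalized to ACTB, GAPDH, POLR2A, and fitted bidirectionally against DMSO.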

Read-out in assay [15]: X-box binding protein 1 (XBP1), XBP1 (gene 7494)
The experiment in a line: LTEA_HepaRG_XBP1: Life Technologies and Expression Analysis (LTEA) Assay for X-box binding protein 1 (XBP1) using HepaRG (AID 2283540). The note with it: mRNA level, 48 h; actives raise or lower the signal. Put shortly:
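Differentiated human HepaRG cells in serum-free induction medium were exposed in duplicate for 48 h to eight half-log concentrations up to 100 uM in 0.5% DMSO. XBP1 mRNA was quantified by qRT-PCR, normalised to ACTB, GAPDH and POLR2A, with bidirectional fitting against DMSO.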

Assay [16] can be described thus: LTEA_HepaRG_LDH_cytotoxicity: Cytotoxicity Assessment in the Life Technologies and Expression Analysis (LTEA) Assay (AID 2283563; active means hit-call score of the fitted dose curve at least 0.9, where 1 is the maximum;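 on AC50: LDH activity released into spent culture medium as a marker of cell death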). Put shortly:
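Differentiated human HepaRG cells, plated 48 h beforehand, were switched to serum-free induction medium and exposed for 48 h to eight half-log concentrations (top 100 uM) in 0.5% DMSO. LDH was measured in spent medium; activity was fitted relative to DMSO vehicle.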

Assay [17] is described as follows: TOX21_p53_BLA_p2_viability: Viability Assessment in the Tox21 HCT-116 p53 Agonism Beta-lactamase Assay, Phase 2 (AID 2283591; active means hit-call score of the fitted dose curve at least 0.9, where 1 is the maximum;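 further: compound exposure lasted 16 h at 37 °C; actives lower the ATP signal meaning cytotoxicity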). Put shortly: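 Cytotoxicity readout: CellTiter-Glo ATP luminescence, 30 min at room temperature, after the beta-lactamase read. Cells were HCT116 exposed 16 h at 37C to compounds pin-transferred at 217-fold dilution from DMSO stocks.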

Read-out in assay [18]: succinate dehydrogenase complex iron sulfur subunit B (SDHB), SDHB (gene 6390)
Put plainly: LTEA_HepaRG_SDHB: Life Technologies and Expression Analysis (LTEA) Assay for succinate dehydrogenase complex iron sulfur subunit B (SDHB) using HepaRG (AID 2283528). The following applies: mRNA level, 48 h; actives raise or lower the signal. Put shortly:
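HepaRG cells (~100,000/well, plated 48 h) exposed in duplicate for 48 h in serum-free induction medium to 8-point half-log series from 100 uM in 0.5% DMSO; mRNA by qRT-PCR normalised to ACTB, GAPDH, POLR2A; bidirectional fit versus DMSO.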

“And” between values parts separate entries of the source, which are not always exact repeats. Equal values may be shown once. Records with an inconclusive call do not appear. The source made the active and inactive calls. How the source made its calls, unless noted: active means hit-call score of the fitted dose curve at least 0.9, where 1 is the maximum; inactive means score below 0.9.

Nuclear factor erythroid 2-related factor 2 (Homo sapiens), sequence (Q16236 whole entry, looked up): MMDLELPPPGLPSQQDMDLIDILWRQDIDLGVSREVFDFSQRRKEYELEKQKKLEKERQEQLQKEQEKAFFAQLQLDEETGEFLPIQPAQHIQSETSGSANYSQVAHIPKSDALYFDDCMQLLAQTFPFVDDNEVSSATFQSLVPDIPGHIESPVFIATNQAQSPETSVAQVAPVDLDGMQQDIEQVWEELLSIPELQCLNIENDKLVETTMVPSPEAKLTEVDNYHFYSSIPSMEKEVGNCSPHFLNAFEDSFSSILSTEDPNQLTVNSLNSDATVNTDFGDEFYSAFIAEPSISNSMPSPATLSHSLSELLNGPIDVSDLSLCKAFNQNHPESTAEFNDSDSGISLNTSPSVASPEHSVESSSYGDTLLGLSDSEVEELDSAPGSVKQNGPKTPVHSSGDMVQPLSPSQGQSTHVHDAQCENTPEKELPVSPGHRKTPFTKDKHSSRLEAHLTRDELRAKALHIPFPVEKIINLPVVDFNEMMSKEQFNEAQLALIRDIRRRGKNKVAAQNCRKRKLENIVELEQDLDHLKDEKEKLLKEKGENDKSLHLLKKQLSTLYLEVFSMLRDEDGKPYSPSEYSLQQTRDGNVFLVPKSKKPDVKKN
Cellular tumor antigen p53 (Homo sapiens), sequence (P04637 whole entry, looked up): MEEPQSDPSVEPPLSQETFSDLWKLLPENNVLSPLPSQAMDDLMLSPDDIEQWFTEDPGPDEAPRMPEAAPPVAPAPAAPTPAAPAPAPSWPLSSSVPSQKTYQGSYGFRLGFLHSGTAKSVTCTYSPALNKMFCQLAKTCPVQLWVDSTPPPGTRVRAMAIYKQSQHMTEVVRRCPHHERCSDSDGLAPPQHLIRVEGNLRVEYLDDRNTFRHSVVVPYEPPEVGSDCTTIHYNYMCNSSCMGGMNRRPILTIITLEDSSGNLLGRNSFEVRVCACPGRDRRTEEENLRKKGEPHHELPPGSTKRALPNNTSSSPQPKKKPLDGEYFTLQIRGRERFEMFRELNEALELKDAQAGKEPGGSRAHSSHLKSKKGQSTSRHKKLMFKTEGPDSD
Signal transducer and activator of transcription 3 (Homo sapiens), sequence (P40763 whole entry, looked up): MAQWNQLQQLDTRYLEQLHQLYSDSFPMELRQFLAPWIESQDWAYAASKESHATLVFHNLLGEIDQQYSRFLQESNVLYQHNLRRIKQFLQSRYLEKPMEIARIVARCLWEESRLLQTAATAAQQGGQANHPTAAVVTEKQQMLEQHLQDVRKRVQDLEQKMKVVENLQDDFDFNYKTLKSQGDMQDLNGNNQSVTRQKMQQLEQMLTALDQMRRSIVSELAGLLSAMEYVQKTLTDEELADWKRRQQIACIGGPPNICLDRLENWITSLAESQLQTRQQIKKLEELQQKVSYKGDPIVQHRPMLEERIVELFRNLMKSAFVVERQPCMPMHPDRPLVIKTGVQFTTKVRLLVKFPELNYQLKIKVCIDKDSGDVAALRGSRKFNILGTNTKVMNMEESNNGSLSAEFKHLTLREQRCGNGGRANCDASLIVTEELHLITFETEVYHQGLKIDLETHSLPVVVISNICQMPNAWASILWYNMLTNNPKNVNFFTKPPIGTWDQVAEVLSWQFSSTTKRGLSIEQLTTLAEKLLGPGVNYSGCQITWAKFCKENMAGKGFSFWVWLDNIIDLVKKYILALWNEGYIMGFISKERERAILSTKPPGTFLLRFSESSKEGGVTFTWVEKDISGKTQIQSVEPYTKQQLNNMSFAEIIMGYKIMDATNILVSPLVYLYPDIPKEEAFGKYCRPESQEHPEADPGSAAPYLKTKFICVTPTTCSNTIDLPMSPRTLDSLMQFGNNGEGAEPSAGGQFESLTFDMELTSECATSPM

As a reminder, the AC50 is the concentration giving half of the maximal activity seen. Regarding `CC(C)(OOC(C)(C)c1ccccc1)c1ccccc1`, the result in assay [1], in assay [2], in assay [3], in assay [4], in assay [5] and in assay [6] was inactive. In addition, the outcome in [7], in [8], in assay [9], in assay [10], in assay [11] and in assay [12] was inactive. For the same molecule, the call in assay [14], in assay [15] and in [16] was inactive. Further, the AC50 in assay [13] was 24.4 µM (active).

Turning to `[Cl-].[Cl-].[Hg+2]`, the outcome in [1], in assay [2], in assay [3], in [4], in assay [5] and in assay [6] was inactive. Further, the molecule was classed as inactive in assay [7], in assay [8], in [9], in assay [10], in [12] and in assay [13]. The outcome in assay [14] and in assay [15] was inactive. Besides, the concentration at half-maximal activity (AC50) is 21.8 µM (active) in assay [11]; 34.8 µM (active) and 7.78 µM (active) and 16.4 µM (active) in assay [17].

Turning to `CCCCCCCCCCCCCN1CC(C)OC(C)C1` (stereo not given), the molecule was classed as inactive in assay [2], in assay [3], in [4], in assay [18], in assay [5] and in assay [6]. Moreover, the molecule was classed as inactive in [7], in assay [8], in assay [9], in assay [10], in assay [11] and in assay [12]. Besides, the result in assay [13], in assay [14], in assay [15] and in assay [16] was inactive.

Turning to `Clc1ccc(C(c2ccc(Cl)cc2)C(Cl)(Cl)Cl)cc1`, the molecule was called inactive in assay [1], in assay [2], in assay [3], in assay [4], in assay [5] and in assay [6]. The call in assay [7], in [8], in assay [9], in [10], in [12] and in assay [14] was inactive. The molecule was classed as inactive in [15]. Besides, the AC50 was 68.1 µM (active) in assay [11]; 2.03 µM (active) in assay [13]; 72.3 µM (active) in [16]; 46.1 µM (active) and 46.4 µM (active) and 23 µM (active) in assay [17].
